In PubChem BioAssay AID1878 (Sanford-Burnham Center for Chemical Genomics, 2009):
The whole screen tested about 1,000 compounds, of which about 200 (20%) were called active. The list is a sample of the results. Measured potencies and affinities stand elsewhere. Values without a mark were called inactive. Cut-off read from the data, not from the text of the source: active = inhibition above about 55%; inactive = the rest.

Each compound was assayed against Dual specificity protein phosphatase 3 (Homo sapiens) (UniProt P51452) (assay: VHR1 phosphatase inhibitors, biochemical (AID 1878)). Conditions: recombinant VHR phosphatase, fluorogenic substrate; at 13.3 µM; stronger effect = higher value.
Dual specificity protein phosphatase 3 (Homo sapiens), sequence (P51452 whole entry, looked up): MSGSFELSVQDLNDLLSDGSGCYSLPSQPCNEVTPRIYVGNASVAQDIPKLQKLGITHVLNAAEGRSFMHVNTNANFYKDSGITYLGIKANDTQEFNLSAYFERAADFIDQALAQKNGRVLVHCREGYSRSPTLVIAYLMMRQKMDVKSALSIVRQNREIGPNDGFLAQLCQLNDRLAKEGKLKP

SMILES | inhibition
O=[N+]([O-])c1ccc(N2N=C(c3ccccc3)CC2c2ccccc2O)cc1 (stereo not given) | 6%
COc1cccc(COC(=O)C2CCN(C(=O)c3ccccc3C)CC2)c1OC | -4.4%
C=CCn1c(=O)c2c(nc3n2CCCN3Cc2ccccc2)n(C)c1=O | -4%
Cc1ccc2nc(/C(C#N)=C/c3ccc(-c4cccc([N+](=O)[O-])c4)o3)[nH]c2c1 | 96.4% (active)
COc1ccc(N(C)S(=O)(=O)c2ccc3c(c2)NC(=O)CC(=O)N3)c(OC)c1 | 7.8%
O=C(CSc1nc2ncccc2[nH]1)NCc1ccco1 | 17.8%
CN(Cc1ccccn1)C(=O)C1CCC(=O)N(CCc2ccc(Cl)cc2)C1 (stereo not given) | -11.4%
NC(=O)c1ccc(C(=O)N/N=C/c2cccc(Oc3ccccc3)c2)cc1 | -0.5%
O=C(O)C(Cc1ccccc1)N1C(=O)/C(=C/C=C/c2ccco2)SC1=S (stereo not given) | 71.7% (active)
Cn1c(=O)c2[nH]c(N3CCCCC3)nc2n(C)c1=O | 6.6%
CCNC(=O)c1cc(Br)ccc1Cl | -8.7%
O=C(CNC(=O)c1ccco1)Nc1ccc(Br)cc1 | 7%
Cc1c(C)n(C)c2ccc(C(=O)NCCCN3CCCCC3C)cc12 (stereo not given) | -11%
CN(CC1CCCN(CCc2ccc(F)cc2)C1)C(=O)CCC(N)=O (stereo not given) | -4.8%
Cc1ccc(N2CCN(c3ncccc3[N+](=O)[O-])CC2)c(C)c1 | 8.1%
O/N=C/c1ccc2cccc(OCc3ccccc3)c2n1 | -5.4%
O=C(CN1CCCCCC1)N/N=C/c1ccc2ccccc2c1 | -6.1%
CCN1CCN(CC(=O)Nc2nc3ccc(C)cc3s2)CC1 | -5.5%
O=c1c2cnn(-c3ccc(F)cc3)c2ncn1Cc1cccnc1 | -6.2%
CCC(C)(C)NC(=O)CN(C(=O)CCC(=O)Nc1nccs1)c1ccc2c(c1)OCCO2 | 1.8%
Cc1ccc(NC(=O)COc2cccc(-n3cnnn3)c2)cc1[N+](=O)[O-] | -11.9%
O=c1[nH]c2ccc(NS(=O)(=O)c3ccc(F)c(Cl)c3)cc2[nH]1 | -7.2%
CCOc1cccc(CN2CCCC(N3CCc4ccccc4C3)C2)c1O (stereo not given) | -11%
Cc1cc(C)c(S(=O)(=O)/N=C2/C=C(Sc3ncn[nH]3)C(=O)c3ccccc32)cc1C | 15.8%

SMILES | inhibition
O=c1[nH]c2ccccc2nc1/C=C/c1ccc(Cl)cc1 | 14.9%
CC(=O)/C=C\c1cn(-c2ncc(C(F)(F)F)cc2Cl)c2ccccc12 | -0.4%
O=C(Nc1ccccc1F)N1CCc2ccccc2C1 | -0.6%
CCC(C)N(C(=O)c1csnn1)C(C(=O)NC1CCCC1)c1ccccc1F (stereo not given) | 10%
NC(=O)NC(=O)C(Nc1ccc(N2CCCCC2)cc1)c1ccccc1 (stereo not given) | 3.2%
O=C(NCc1ccc(F)cc1)C(=O)c1cn(CC(=O)N2CCCC2)c2ccccc12 | -3%
CCN(CC)c1ccc(NC(=O)CCNS(=O)(=O)c2ccc3c(c2)CCC(=O)N3)c(C)c1 | -13.1%
O=C(NC(=S)Nc1ccccn1)c1ccc(-c2ccccc2)cc1 | 0.9%
COc1cccc2[nH]c3c(=O)[nH]cnc3c12 | -1.7%
COc1cc(OC)nc(Oc2ccc(N)c(C)c2)n1 | 17.4%
CCOC(=O)C1(Cc2cccc(Cl)c2)CCCN(C(=O)c2cc(CC)on2)C1 (stereo not given) | -6.6%
N#Cc1c(N2CCCC(O)C2)nc(N)c2c(N)nc3c(c12)CC(=O)N3C12CC3CC(CC(C3)C1)C2 (stereo not given) | -7.9%
NS(=O)(=O)c1ccc(NC(=S)NC2CCCCCC2)cc1 | 56.7% (active)
Cc1ccccc1C1NC(=O)c2ccccc2O1 (stereo not given) | -14%
Cc1ccc2c(c1)N(CC(=O)NCCCN1CCCCC1)C(=O)CO2 | 2.3%
O=C(COCc1cc(-c2ccc3c(c2)OCO3)on1)Nc1cccnc1Cl | 2.9%
COC(=O)c1cccc(CSC(=S)N2CCCC2)c1 | -7.9%
CCN(CC)CCCNC(=O)c1ccc(C)c(NC(=O)C2=C(C)OCCS2)c1 | 5.7%
COC(=O)C1(CO)NC(c2ccc(C)cc2)C2C(=O)N(c3ccccc3)C(=O)C21 (stereo not given) | -3.3%
Cc1ccc(NC(=O)Nc2nnc(-c3ccncc3)s2)cc1C | 94.2% (active)
COc1ccc2c(c1)cc(C(=O)N[C@@H](Cc1ccccc1)C(=O)N[C@@H](C)C(=O)O)n2C | -10.4%
CN1C=CC=C/C1=C1/SC(=S)N(Cc2ccccc2)C1=O | -8%
CCOc1ccc(CNC(=O)c2cccc(NC(=O)C3=C(C)OCCS3)c2)cc1 | 5.4%
CCc1ccc(/C=C2/SC(=S)N(CCC(=O)Nc3ccc(C(=O)O)cc3)C2=O)cc1 | 87.1% (active)

SMILES | inhibition
CCOc1ccccc1NC(=O)C1CCN(C(=O)c2cccs2)CC1 | -20.3%
CC(=O)COC(=O)C1=NN(c2ccccc2)C(=O)CC1 | 8.8%
COc1cc(/C=N/Nc2ccc([N+](=O)[O-])cn2)cc(OC)c1O | -5.7%
CC(C)NC(=O)CN1C(=O)CSc2ccc(S(=O)(=O)N3CCCC3)cc21 | 15.9%
COc1cc2ccccc2cc1C(=O)NC(=S)Nc1cccc(C(=O)O)c1 | 55% (active)
CCn1c(SCC(=O)N2CCOCC2)nc2c(c1=O)SC(C)C2 (stereo not given) | -2.5%
Cc1ccc(OCCCCN2CCCCC2)cc1 | 6.5%
Cc1cc(NC(=O)CCSc2ccc(Cl)cc2)no1 | 2.1%
COc1ccc(N(C(=O)CNC(=O)c2ccco2)C(C(=O)NC2CCCCC2)c2ccncc2)cc1 (stereo not given) | -11%
O=C(Nc1ccccc1C(=O)O)c1ccc2c(c1)C(=O)N(c1cccc([N+](=O)[O-])c1)C2=O | 2.4%
CC1CCCN(CCCNS(=O)(=O)c2ccc3c(c2)CCN3C(=O)C2CC2)C1 (stereo not given) | -6.7%
COc1ccc(NC2CCCN(C(=O)CCN3CCOCC3)C2)cc1 (stereo not given) | 2.8%
CCOc1ccccc1OCCN1CCCC1 | -12.9%
CCOC(=O)C1CCCN(CC(=O)Nc2nccs2)C1 (stereo not given) | 23.9%
CC(=O)N1CCN(c2ccc(NCc3cccc4ccccc34)cc2)CC1 | 3.9%
CN(C)C(=O)/C(=C/c1ccc(-c2cccc([N+](=O)[O-])c2)o1)NC(=O)c1ccccc1 | 1.2%
COc1cc2cc(C(=O)Nc3ccc4c(c3)OCCO4)[nH]c2cc1OC | -3.4%
CSCCC1NC(=S)N(Cc2ccccc2)C1=O (stereo not given) | -5.4%
CCCCn1c(N)c(N(CCOC)C(=O)c2cc(S(=O)(=O)N3CCCCC3)ccc2Cl)c(=O)[nH]c1=O | -7.9%
O=[N+]([O-])CC(c1ccc(F)cc1)c1c[nH]c2ccccc12 (stereo not given) | -0.1%
N#Cc1ccc(OS(=O)(=O)c2ccc(-c3ccon3)s2)cc1 | 1.6%
CCOc1ccccc1NC(=O)c1cc(-c2ccncc2)nc2c(Cl)cccc12 | 34.3%
Cc1cccc(-n2c(N)c(C(=O)N3CCN(C)CC3)sc2=S)c1 | 36.6%
CCCN1C2CCCC1CC(NC(=O)NC13CC4CC(CC(C4)C1)C3)C2 (stereo not given) | 25.2%

SMILES | inhibition
CC1=C(C(=O)OC(C)C)C(c2ccc(Cl)cc2)n2c(s/c(=C\c3ccc(OCC(=O)O)cc3)c2=O)=N1 (stereo not given) | 97.4% (active)
Cn1nnc2cc(C(=O)Nc3ccccc3F)ccc21 | -4.2%
COc1ccc(OCC(=O)Nc2nc3c(s2)CCCC3)cc1 | 1.9%
CC1CCCCN1CCCNC(=O)Cn1c(=O)c2cccn2c2ccccc21 (stereo not given) | -1.3%
Cc1ccccc1N1C(=O)C2ON(c3ccccc3)C(c3ccncc3)C2C1=O (stereo not given) | -3.4%
CCCCN(C)CCNC(=O)CCn1nc(-c2ccc(C)cc2)ccc1=O | 49.7%
CC1CCCCN1CC(O)COc1ccc(OCC(O)CN2CCCCC2C)cc1 (stereo not given) | -5.3%
COc1cccc(NC(=O)NCCN2CCCCC2)c1 | -15.8%
CCC1CN(C(=O)NCc2ccc(F)cc2)c2ccccc2O1 (stereo not given) | 7.8%
CCN(CC)CCCN(Cc1cc2cc3c(cc2[nH]c1=O)OCO3)C(=S)NCCCN(C)C | -12.7%
COc1ccccc1-c1csc(-n2ncc(C#N)c2N)n1 | 73.9% (active)
CC(=O)Nc1c(-c2ccccc2)c2cc(Br)ccc2[nH]c1=O | -0.4%
CC1=CC(=C2C=CC(=O)C=C2)C=C(C)N1C | 4.7%
Cc1cc(NC(=O)C2CCCCC2)ncc1NC(=O)c1ccccn1 | 9%
COc1ccc(C(=O)NCc2nnc(SCC(=O)Nc3cc(OC)ccc3OC)o2)cc1 | -6.8%
COc1ccc(/C=C2\SC(=S)N(CCC(=O)Nc3cccc(C(=O)O)c3)C2=O)cc1 | 86.4% (active)
COc1ccc(NC(=O)CN(C)S(=O)(=O)c2ccc3[nH]c(=O)oc3c2)cc1 | 12.6%
CCCN1C2CCCC1CC(NC(=O)c1ccccc1OC)C2 (stereo not given) | -6.6%
CCN(C(=O)c1ccc(S(=O)(=O)N(C)C)cc1)C(C)C(=O)Nc1ccc(C)cc1 (stereo not given) | 5.9%
COc1ccc(Cc2nnc(NC(=O)c3ccco3)s2)cc1 | -10%
Cn1nc(-c2ccc(C(=O)Nc3ccc(F)cc3)cc2)c2ccccc2c1=O | 96.2% (active)
CN(C)c1ccc(N=Cc2cccn2C)cc1 | 0.6%
c1ccc(-c2nnsc2-c2ccccc2)cc1 | -7.8%
